Screening results from PubChem.
Hits are enriched below; roughly 3% of the tested compounds scored in any of these assays.
ABHD5-PLIN5 inh – blocks binding of human ABHD5 to perilipin-5 | Split G. princeps luciferase complementation, luminescence, 4 h | hit rate 0.78% among 360,000 | inhibition, % at 4 µM | AID 602281 | Q00G26+Q8WTS1;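 active = inhibition above the mean inhibition across every tested compound plus 3 SD, cut at about 22% in these data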
PAX8 reporter – lowers PAX8-driven luciferase in RMG-I cells; hit rate 1.2% among 360,000; AID 652154; RMG-I TPO-luciferase reporter, SteadyGlo, 24 h; inhibition, % at 12.6 µM;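 active = mean replicate inhibition at least 60% with every replicate also reaching 60%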;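 also: luciferase light reporting Pax8 driven TPO promoter activity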
TRPM1 prom inh – reduces MITF-dependent TRPM1 promoter luciferase signal | SK-MEL-5 TRPM1 promoter luciferase, 24 h | inhibition, % at 12.5 µM | hit rate 0.83% among 330,000 | AID 488899;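 active = mean inhibition across replicates of 60% or more, whatever share of single replicates reaches that level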
Peg3 promoter – inhibitors of Peg3 promoter. HeLa PEG-Prom luciferase reporter, luminescence, overnight. inhibition, % at 20 µM. hit rate 1.7% among 360,000;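 active = inhibition of at least 50% at 20 µM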
EWS-Fli block – EWS/Fli transcriptional activity inhibition | A673 NR0B1-luciferase reporter, viability-normalised | inhibition, % at 12.6 µM | hit rate 0.67% among 350,000 | AID 651661;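 active = mean inhibition of at least 50% after viability correction, with every replicate also passing that limit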;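 also: firefly luciferase signal divided by Alamar Blue viability fluorescence both relative to DMSO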
Shn3 3UTR inh – inhibitors of Schnurri-3 3'UTR reporter in osteoblasts. Clone20 osteoblast Shn3 3'UTR firefly luciferase, 24 h. inhibition, % at 12.5 µM. hit rate 0.52% among 360,000. AID 588674;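 active = mean inhibition of at least 75% with every replicate also reaching 75%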
A number is an active result; 0 = inactive; ? = inconclusive; - = no result shown; ! = repeats disagree.

SMILES	ABHD5-PLIN5 inh	PAX8 reporter	TRPM1 prom inh	Peg3 promoter	EWS-Fli block	Shn3 3UTR inh
O=C(O)CCCN1C(=O)/C(=C\C(Cl)=C\c2ccccc2)SC1=S	0	115	66	108	?	0
COc1ccc(S(=O)(=O)N2CCCCN3[C@@H](CO)[C@H](c4ccc(C#CC(C)C)cc4)[C@@H]3C2)cc1	-	74	-	-	0	-
Cc1ccc(C(=O)c2cccc(N)c2)cc1C	0	0	66	0	?	0
Cc1ccc(S(=O)(=O)Nc2ccc3c(c2)C(=O)N([C@H](C)CO)C[C@@H](C)[C@H](CN(C)Cc2ccc(Cl)c(Cl)c2)OCCCC[C@@H](C)O3)cc1	-	?	-	-	0	-
CCN(CC)CCNC(=O)c1ccc(NC(=O)c2cn(-c3ccc(F)cc3)nc2-c2cccc(OC)c2)cc1	0	0	98	101	59	0
CC(=O)Nc1cc(-c2ccc(N3CCN(C)CC3)cc2)cn2c(-c3ccc(F)c(Cl)c3)cnc12	0	0	-	75	0	0
CCOC(=O)N/N=C/c1cn(Cc2ccc(Cl)cc2)c2ccccc12	0	0	0	0	-	0
C[C@@H]1CN([C@H](C)CO)C(=O)c2cc(NC(=O)Nc3ccc(F)cc3)ccc2O[C@@H](C)CCCCO[C@@H]1CN(C)Cc1ccc(Cl)c(Cl)c1	-	85	-	-	0	-
COc1ccc(C(=O)N/C(=C\c2cccc3ccccc23)C(=O)N2CCN(C)CC2)cc1OC	0	0	0	0	0	0
O=c1ccn(Cc2ccccc2)cc1	0	0	0	0	0	0
CCOC(=O)C1(C(N)=O)OC1(c1ccc(Cl)cc1)c1ccccc1Cl (stereo not drawn)	0	0	0	69	0	0
C[C@@H]1CN([C@H](C)CO)C(=O)c2cc(NC(=O)Cc3ccccc3)ccc2O[C@H]1CN(C)Cc1ccc(C(F)(F)F)cc1	-	0	-	-	0	-
O=C(CCCCCNc1nc(=S)[nH]c2ccccc12)NCCc1c[nH]c2ccccc12	0	0	0	51	0	0
CN(Cc1ccccc1)N=Nc1nc[nH]c1C(N)=O	0	87	-	0	0	0
O=C(NC1CCCCC1)N1[C@@H]2CNC[C@H]1C2c1ccc(-c2cccnc2)cc1 (stereo partly drawn)	-	-	-	-	0	-
Cc1ccc(NC(=O)CSc2nsc(SCC(=O)Nc3ccc(C)cc3C)c2C#N)c(C)c1	0	0	0	76.8	0	0
N#C[C@@H]1[C@@H](c2ccc(-c3cccc(F)c3)cc2)[C@H](CO)N1C(=O)NC1CCCC1	-	89	-	-	0	-
Cn1c(=O)c2nc(NCc3ccccc3)cnc2n(C)c1=O	0	-	0	0	0	0
COc1ccc(C2=NOC(COc3ccc4c(C)cc(=O)oc4c3)C2)c(OC)c1 (stereo not drawn)	0	0	-	0	56.1	0
CN1/C(=C\C=N\NC(=O)c2ccc(O)cc2)C(C)(C)c2ccccc21	0	0	0	0	-	88
COCCNC(=O)C[C@H]1C[C@H]2c3cc(NC(=O)Nc4ccc(C(F)(F)F)cc4)ccc3O[C@H]2[C@H](CO)O1	-	0	-	-	0	-
Cc1occc1-c1nnc(SCC(=O)NCc2ccco2)n1CC(C)C	23	-	0	0	-	0
COC(=O)C1=CN(c2ccc(F)cc2)C(N)=C(C#N)C1c1ccc(-c2ccccc2)cc1 (stereo not drawn)	0	0	-	-	0	-
COc1ccc2c3c([nH]c2c1)[C@@H](CO)N(C(=O)Nc1cccc(F)c1)CC31CN(CC2CCOCC2)C1	-	-	-	-	0	-
O=C(c1cccc(F)c1)N1CC(=O)N2[C@H](CO)[C@H](c3ccc(-c4ccccc4F)cc3)[C@@H]2C1	-	0	-	-	0	-
SMILES	ABHD5-PLIN5 inh	PAX8 reporter	TRPM1 prom inh	Peg3 promoter	EWS-Fli block	Shn3 3UTR inh
Cc1cc(C(=O)NC2CCCc3c2cnn3-c2ccc(C)c(C)c2)n(C)n1 (stereo not drawn)	0	-	0	0	0	88
O=C(O)C[C@@H]1C[C@@H]2c3cc(NC(=O)C4CCC4)ccc3O[C@@H]2[C@@H](CO)O1	-	0	-	-	0	-
C[C@@H](NC(=O)C[C@@H]1C[C@@H]2c3cc(NC(=O)CC4CC4)ccc3O[C@@H]2[C@H](CO)O1)c1ccccc1	-	-	-	-	0	-
O=C(C[C@@H]1C[C@H]2c3cc(NS(=O)(=O)c4ccc(F)cc4)ccc3O[C@H]2[C@H](CO)O1)NCc1ccccc1	-	0	-	-	0	-
CC(=O)Nc1cc(-c2ccc(N3CCN(C)CC3)cc2)cn2c(-c3cccc(C(C)=O)c3)cnc12	0	0	-	0	0	0
FC(F)Oc1ccc(NC(=S)NNc2ccnc3cc(Cl)ccc23)cc1	0	0	69	0	0	0
COc1ccc(-n2nc(C(=O)c3cccs3)cc(-c3nc4ccccc4[nH]3)c2=N)cc1	0	0	0	87	-	0
COCOCCn1cc(CN2CCS(=O)(=O)N(Cc3ccc(-c4ccc(Cl)c(Cl)c4)cc3)C(C)C2=O)nn1 (stereo not drawn)	0	0	-	93	0	0
CCOc1ccccc1CNS(=O)(=O)c1ccc(-c2cnc(C3CC3)o2)cc1	0	0	0	0	59.0	0
O=C(Nc1ccc(F)cc1)N1CC(=O)N2[C@@H](CO)[C@H](c3ccc(-c4ccc(F)cc4)cc3)[C@@H]2C1	-	101	-	-	0	-
CS(=O)(=O)c1ccc2nc(N)sc2c1	0	-	0	0	-	0
Cc1cc(OCC(O)CNC(C)c2ccccc2)ccc1C(C)C (stereo not drawn)	0	0	0	107	0	0
C[C@H]1CCCCO[C@H](CN(C)CC2CCCCC2)[C@@H](C)CN([C@@H](C)CO)C(=O)c2cc(NC(=O)Nc3cccc4ccccc34)ccc2O1	-	0	-	-	89	-
COc1ccc(N2CCN(CCNC(=O)c3ccc4c(c3)[nH]c(=S)n3c5ccccc5nc43)CC2)cc1	0	0	0	84	0	0
O=C(CS(=O)(=O)c1ccccc1)CS(=O)(=O)c1ccccc1	-	0	-	-	0	-
CCOC(=O)CC1OC(=O)c2cc3c(cc21)C(=O)OC3CC(=O)OCC (stereo not drawn)	0	0	0	0	0	0
CN1CCN(C(=O)[C@H]2[C@H](CO)[C@H]3Cn4c(ccc(C5=CCCCC5)c4=O)[C@@H]2N3S(C)(=O)=O)CC1	-	-	-	-	0	-
CCN1CCN(c2nc(-c3cccs3)nc3ccccc23)CC1	0	134	0	0	0	0
O=C1CN(S(=O)(=O)Cc2ccccc2)C[C@H]2[C@@H](c3ccc(C#Cc4ccccc4)cc3)[C@@H](CO)N12	-	-	-	-	0	-
Cc1cc(N2CCCCC2)nc(NCc2ccccc2)n1	0	0	0	0	-	88
C/C=C/c1ccc2c(c1)O[C@@H](CN(C)C(C)=O)[C@H](C)CN([C@@H](C)CO)S2(=O)=O	-	-	-	-	0	-
